Assay [1] concerns the target Hepatocyte nuclear factor 4-alpha (Homo sapiens) (UniProt P41235). The assay is described as follows: ATG_HNF4a_TRANS: Attagene TRANS-FACTORIAL HepG2 Assay for human Hepatocyte Nuclear Factor 4 alpha (HNF4a) (AID 2282982; active = hit-call score of the fitted dose curve at least 0.9, where 1 is the maximum). To be noted: HepG2 HNF4a transactivation reporter, mRNA readout. Summed up: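 Multiplexed reporter assay: transfected HepG2, 24 h exposure, total RNA → oligo(dT) RT → PCR → 6-FAM extension → HpaI digest → CE fluorescence. DMSO = negative control.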

Assay [2] can be described thus: ATG_M_32_TRANS: Attagene TRANS-FACTORIAL HepG2 Assay for M32 Transcription Factor (Internal Marker) (AID 2282984; active = hit-call score of the fitted dose curve at least 0.9, where 1 is the maximum;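 note: transcript level of a background control reporter unit measured by RT-PCR and capillary electrophoresis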). To be noted: HepG2 Attagene TRANS M32 internal marker reporter. The procedure, abridged: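 Cell-based TRANS-format assay in HepG2: exogenous chimeric GAL4 reporter units transiently expressed, compounds applied 24 h. Reporter mRNA detected by RT-PCR plus capillary electrophoresis; this readout is an internal background marker.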

For assay [3], the target named is Nuclear receptor subfamily 4 group A member 2 (Homo sapiens) (UniProt P43354). The assay is described as follows: ATG_NURR1_TRANS: Attagene TRANS-FACTORIAL HepG2 Assay for human Nuclear Receptor Related Protein 1 (NURR1) (AID 2282985; active = hit-call score of the fitted dose curve at least 0.9, where 1 is the maximum). To be noted: HepG2 Attagene TRANS reporter, mRNA readout. Summed up: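 Measures transcriptional activation by an exogenous NR-Gal4 chimera in transfected HepG2 liver cells. After 24 h, reporter RNA is reverse-transcribed, amplified and resolved by capillary electrophoresis; DMSO defines baseline.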

The target of assay [4] is Transcriptional activator Myb (Homo sapiens) (UniProt P10242). The assay is described as follows: ATG_Myb_CIS: Attagene CIS-FACTORIAL HepG2 Assay for human Myeloblastosis (Myb) Proto-Oncogene Transcription Factor (AID 2282986). To be noted: HepG2 Attagene CIS-FACTORIAL Myb reporter transcription; actives raise or lower the signal. The procedure, abridged: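 HepG2 cells were transiently transfected with cis-regulated multiple reporter transcription units reflecting endogenous Myb activity, then exposed to compound for 24 hours. Reporter mRNA was measured by RT-PCR with capillary electrophoresis; bidirectional fitting versus DMSO baseline.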

The target in assay [5] is Nuclear respiratory factor 1 (Homo sapiens) (UniProt Q16656). The assay can be described thus: ATG_NRF1_CIS: Attagene CIS-FACTORIAL HepG2 Assay for human Nuclear Respiratory Factor 1 (NRF1) Orphan Gene (AID 2282987). The conditions noted are these: HepG2 NRF1 cis-element reporter, Attagene multiplex; actives raise or lower the signal. The procedure, abridged: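 HepG2 cells transiently transfected with multiple reporter transcription units under cis-regulatory promoter control, so endogenous transcription-factor activity is read. After 24 h compound exposure, reporter mRNA quantified by RT-PCR, fluorescent labelling, HpaI digestion and capillary electrophoresis; bidirectional fitting versus DMSO.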

For assay [6], the target named is Myc proto-oncogene protein (Homo sapiens) (UniProt P01106). The assay is described as follows: ATG_Myc_CIS: Attagene CIS-FACTORIAL HepG2 Assay for human Myelocytomatosis (Myc) Proto-Oncogene Transcription Factor (AID 2282990). To be noted: HepG2, Attagene cis-reporter transcription factor activity; actives raise or lower the signal. Summed up:
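HepG2, transient MRTU transfection (cis promoters, endogenous TFs); 24 h dosing; TriZol RNA → oligo(dT) RT → PCR → 6-FAM primer extension → HpaI cut → CE. Bidirectional fit vs DMSO.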

The nature of assay [7]: ATG_NF_kB_CIS: Attagene CIS-FACTORIAL HepG2 Assay for human Nuclear Factor Kappa B (NF-kB) (AID 2282991). To be noted: HepG2 Attagene cis-factorial NF-kB reporter mRNA; actives raise or lower the signal. The procedure, abridged: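 HepG2 cells transiently transfected with multiplexed cis-element reporter units measuring endogenous transcription factor activity; reporter mRNA read 24 h after dosing by RT-PCR, fluorescent labelling, HpaI digestion and capillary electrophoresis. Bidirectional fit against DMSO baseline.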

A short description of assay [8]: ATG_NRF2_ARE_CIS: Attagene CIS-FACTORIAL HepG2 Assay for human Nuclear Factor Erythroid 2 Related Factor 2 (NFR2) response to Antioxidant Response Elements (ARE) (AID 2282992).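 For AC50: reporter mRNA level measured by RT-PCR and capillary electrophoresis fluorescence.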 The conditions noted are these: HepG2 Attagene ARE/NRF2 reporter, transcription factor activity; actives raise or lower the signal. Summed up: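 Fluorescence intensity of reporter-specific cDNA fragments, separated by capillary electrophoresis, reflects mRNA induction in transfected HepG2 cells at 24 h. Activity is fitted bidirectionally, DMSO serving as baseline.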

Assay [9] in a line: ATG_Oct_MLP_CIS: Attagene CIS-FACTORIAL HepG2 Assay for human Octamer-Binding Transcription Factor (Oct) (AID 2282993). The conditions noted are these: HepG2 Attagene cis-factorial Oct reporter, mRNA; actives raise or lower the signal. Summed up:
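After 24 h compound exposure, transfected HepG2 cells were lysed for total RNA; reporter-specific cDNA was PCR-amplified, fluorescently labelled and sized by capillary electrophoresis. Bidirectional curve fitting used DMSO as baseline.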

Assay [10] addresses Cellular tumor antigen p53 (Homo sapiens) (UniProt P04637). The assay is described as follows: ATG_p53_CIS: Attagene CIS-FACTORIAL HepG2 Assay for human p53 Transcription Factor (AID 2282994). The conditions noted are these: HepG2 p53 cis-element reporter, Attagene mRNA; actives raise or lower the signal. The procedure, abridged:
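Transiently transfected HepG2 (multiple cis reporter transcription units); exposure 24 h; reporter RNA via RT-PCR, 6-FAM extension, 2 h HpaI digest at 37 C, CE detection; DMSO baseline.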

Assay [11] can be described thus: BSK_3C_TissueFactor: BioMAP Diversity Plus: 3C Assay for Tissue Factor Biomarker Activity (AID 2282997). To be noted: BioMAP 3C HUVEC, tissue factor biomarker readout; actives raise or lower the signal. The procedure, abridged: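 Readout: Tissue Factor ELISA. Cells: human primary umbilical vein endothelium. Time: 24 h after dosing. Analysis: bidirectional fit, DMSO baseline.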

Assay [12] in a line: BSK_3C_uPAR: BioMAP Diversity Plus: 3C Assay for Urokinase-type plasminogen activator receptor (uPAR) Biomarker Activity (AID 2282998). To be noted: BioMAP 3C HUVEC, uPAR biomarker ELISA; actives raise or lower the signal. Summed up: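 Values derive from bidirectional curve fitting relative to DMSO, which served as baseline of activity. uPAR was measured by ELISA in human umbilical vein endothelial primary cultures 24 h after compound addition.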
(In an ELISA, binding on a coated surface is turned into a signal by an enzyme label.)

Assay [13] can be described thus: BSK_3C_VCAM1: BioMAP Diversity Plus: 3C Assay for Vascular cell adhesion molecule 1 (VCAM1) Biomarker Activity (AID 2282999). The conditions noted are these: BioMAP 3C HUVEC, VCAM1 ELISA, cytokine-stimulated; actives raise or lower the signal. The procedure, abridged: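 Activity fitted in both directions relative to DMSO, with ELISA measurement of the surface marker on primary HUVEC (3C) at 24 h post-treatment; parallel SRB staining (0.1% SRB, TCA-fixed, 560 nm) flagged overt cytotoxicity.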

Assay [14] is described as follows: BSK_4H_Eotaxin3: BioMAP Diversity Plus: 4H Assay for Eotaxin 3 Biomarker Activity (AID 2283000).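 For outcome: CCL26 protein level quantified by ELISA in parallel with SRB cytotoxicity check.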 To be noted: primary human endothelial cells (HUVEC); actives raise or lower the signal. The procedure, abridged:
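HUVEC, 24 h post-dose, ELISA for Eotaxin-3/CCL26. Gain or loss of signal fitted bidirectionally vs DMSO baseline.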

The target in assay [15] is human Peroxisome Proliferator-activated Receptor alpha (PPARa), PPARA (gene 5465) (UniProt Q07869). The assay is described as follows: ATG_PPARa_TRANS: Attagene TRANS-FACTORIAL HepG2 Assay for human Peroxisome Proliferator-activated Receptor alpha (PPARa) (AID 2283001; active = hit-call score of the fitted dose curve at least 0.9, where 1 is the maximum;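 for AC50: potency for gain of reporter signal over DMSO so agonist or activator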). The procedure, abridged:
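Transfected HepG2 cells treated with test chemical for 24 h. RNA isolated, reverse-transcribed with oligo(dT), PCR-amplified, FAM-labelled and HpaI-digested. Fragments sized by capillary electrophoresis; gain-of-signal fit relative to DMSO.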

Assay [16] has as its target human Peroxisome Proliferator-activated Receptor delta (PPARd), PPARD (gene 5467) (UniProt Q03181). The assay is described as follows: ATG_PPARd_TRANS: Attagene TRANS-FACTORIAL HepG2 Assay for human Peroxisome Proliferator-activated Receptor delta (PPARd) (AID 2283002; active = hit-call score of the fitted dose curve at least 0.9, where 1 is the maximum). Summed up:
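Transient HepG2 transfection (multiple GAL4-UAS RTUs, chimeric receptor-Gal4); 24 h dosing; total RNA → oligo(dT) RT → PCR → 6-FAM primer extension → HpaI cut → CE. Positive direction vs DMSO.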

Assay [17] can be described thus: ATG_M_06_TRANS: Attagene TRANS-FACTORIAL HepG2 Assay for M06 Transcription Factor (Internal Marker) (AID 2282983; active = hit-call score of the fitted dose curve at least 0.9, where 1 is the maximum;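 note: reporter transcript level by RT-PCR then capillary electrophoresis fluorescence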). To be noted: HepG2 Attagene TRANS M06 internal marker reporter. The procedure, abridged:
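In this multiplexed HepG2 system, compounds are incubated 24 h with cells carrying GAL4-UAS reporter units. Reporter RNA is amplified and resolved by capillary electrophoresis, and induction is scored against DMSO.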

Assay [18] can be described thus: ATG_NFI_CIS: Attagene CIS-FACTORIAL HepG2 Assay for human Nuclear Factor I (NFI) (AID 2282989). To be noted: HepG2 cis-regulatory reporter, NFI response element transcription; actives raise or lower the signal. The procedure, abridged:
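Multiplexed cis-reporter system in human HepG2 cells reports native TF activity as reporter mRNA induction 24 h post-dose. Fragments labelled with 6-FAM, HpaI-digested and resolved by capillary electrophoresis; activity fitted both directions versus DMSO.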

Molecules are shown by their SMILES. Where “and” joins values, the source holds several entries; their conditions need not be identical. Equal entries are not always repeated. Inconclusive results are not listed. Calls of active or inactive are those of the source. Rule for the calls, unless noted: active = hit-call score of the fitted dose curve at least 0.9, where 1 is the maximum; inactive = score below 0.9.

The AC50 is the midpoint of the concentration-response curve, whichever way the signal moves.

Nuclear receptor subfamily 4 group A member 2 (Homo sapiens), sequence (P43354 whole entry, looked up, the tested form may be a part): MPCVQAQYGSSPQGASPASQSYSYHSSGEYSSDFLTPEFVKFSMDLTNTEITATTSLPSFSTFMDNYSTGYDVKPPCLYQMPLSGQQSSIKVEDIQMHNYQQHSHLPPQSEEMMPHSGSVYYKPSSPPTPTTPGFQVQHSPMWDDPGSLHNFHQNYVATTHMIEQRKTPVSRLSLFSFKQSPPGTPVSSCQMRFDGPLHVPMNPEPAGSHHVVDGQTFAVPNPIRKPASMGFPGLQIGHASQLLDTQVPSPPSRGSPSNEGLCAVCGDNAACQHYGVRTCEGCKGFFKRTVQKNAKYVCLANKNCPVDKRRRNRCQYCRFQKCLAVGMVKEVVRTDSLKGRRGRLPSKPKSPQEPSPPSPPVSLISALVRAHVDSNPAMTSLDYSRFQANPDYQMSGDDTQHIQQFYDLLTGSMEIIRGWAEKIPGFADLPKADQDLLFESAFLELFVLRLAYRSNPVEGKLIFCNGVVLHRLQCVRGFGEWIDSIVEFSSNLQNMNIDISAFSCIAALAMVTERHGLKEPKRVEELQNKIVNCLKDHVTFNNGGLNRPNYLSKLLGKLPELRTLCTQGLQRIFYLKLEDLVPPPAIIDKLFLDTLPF
human Peroxisome Proliferator-activated Receptor alpha (PPARa), PPARA (gene 5465), sequence (Q07869 whole entry, looked up, the tested form may be a part): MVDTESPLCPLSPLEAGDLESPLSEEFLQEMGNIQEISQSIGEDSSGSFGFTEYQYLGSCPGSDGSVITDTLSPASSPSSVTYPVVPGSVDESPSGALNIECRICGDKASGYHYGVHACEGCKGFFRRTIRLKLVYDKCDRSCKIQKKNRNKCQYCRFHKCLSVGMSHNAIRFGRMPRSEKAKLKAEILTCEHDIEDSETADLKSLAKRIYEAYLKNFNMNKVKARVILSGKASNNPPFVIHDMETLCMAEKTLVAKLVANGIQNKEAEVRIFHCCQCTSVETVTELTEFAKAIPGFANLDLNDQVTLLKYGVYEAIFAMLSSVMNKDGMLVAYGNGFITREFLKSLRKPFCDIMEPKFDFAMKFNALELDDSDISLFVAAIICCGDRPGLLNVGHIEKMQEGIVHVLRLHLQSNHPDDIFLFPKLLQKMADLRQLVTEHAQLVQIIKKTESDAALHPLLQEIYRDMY
Transcriptional activator Myb (Homo sapiens), sequence (P10242 whole entry, looked up): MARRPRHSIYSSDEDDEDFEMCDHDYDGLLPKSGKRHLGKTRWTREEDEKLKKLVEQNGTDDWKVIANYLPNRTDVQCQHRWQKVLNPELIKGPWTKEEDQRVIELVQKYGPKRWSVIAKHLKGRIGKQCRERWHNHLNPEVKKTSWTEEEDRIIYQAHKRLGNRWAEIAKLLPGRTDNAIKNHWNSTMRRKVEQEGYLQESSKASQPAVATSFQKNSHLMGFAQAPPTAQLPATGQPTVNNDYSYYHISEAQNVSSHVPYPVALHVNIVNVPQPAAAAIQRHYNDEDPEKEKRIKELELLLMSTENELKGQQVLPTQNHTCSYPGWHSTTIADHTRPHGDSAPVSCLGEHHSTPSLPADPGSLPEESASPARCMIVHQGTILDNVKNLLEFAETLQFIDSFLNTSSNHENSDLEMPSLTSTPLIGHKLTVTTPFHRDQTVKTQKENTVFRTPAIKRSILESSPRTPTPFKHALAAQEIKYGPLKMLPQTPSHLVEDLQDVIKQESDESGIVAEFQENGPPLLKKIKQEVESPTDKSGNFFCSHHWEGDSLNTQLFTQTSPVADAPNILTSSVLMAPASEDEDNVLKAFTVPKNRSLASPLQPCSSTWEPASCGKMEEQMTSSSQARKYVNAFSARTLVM
Hepatocyte nuclear factor 4-alpha (Homo sapiens), sequence (P41235 whole entry, looked up): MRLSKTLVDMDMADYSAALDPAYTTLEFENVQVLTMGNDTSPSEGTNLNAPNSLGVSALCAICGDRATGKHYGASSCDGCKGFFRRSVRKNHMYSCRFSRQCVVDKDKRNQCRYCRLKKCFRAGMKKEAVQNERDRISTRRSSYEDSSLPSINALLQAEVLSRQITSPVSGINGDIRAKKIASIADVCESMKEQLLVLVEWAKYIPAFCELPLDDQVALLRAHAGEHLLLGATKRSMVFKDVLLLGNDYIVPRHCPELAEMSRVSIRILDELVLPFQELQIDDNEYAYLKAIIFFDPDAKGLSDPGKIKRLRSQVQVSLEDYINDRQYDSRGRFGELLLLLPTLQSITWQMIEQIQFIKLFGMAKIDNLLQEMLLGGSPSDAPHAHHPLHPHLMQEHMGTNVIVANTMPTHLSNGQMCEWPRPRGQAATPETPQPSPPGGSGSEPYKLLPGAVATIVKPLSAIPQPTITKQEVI
Cellular tumor antigen p53 (Homo sapiens), sequence (P04637 whole entry, looked up): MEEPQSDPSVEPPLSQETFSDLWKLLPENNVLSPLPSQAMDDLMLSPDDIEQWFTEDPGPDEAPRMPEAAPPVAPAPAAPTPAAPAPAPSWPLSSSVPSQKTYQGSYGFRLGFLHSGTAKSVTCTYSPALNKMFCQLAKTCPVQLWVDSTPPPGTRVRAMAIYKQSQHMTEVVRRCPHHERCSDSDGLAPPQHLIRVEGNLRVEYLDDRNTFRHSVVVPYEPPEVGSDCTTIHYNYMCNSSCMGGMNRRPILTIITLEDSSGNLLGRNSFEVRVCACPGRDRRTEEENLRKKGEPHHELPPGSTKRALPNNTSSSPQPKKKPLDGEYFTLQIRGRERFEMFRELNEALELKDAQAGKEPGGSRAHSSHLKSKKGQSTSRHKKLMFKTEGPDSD
human Peroxisome Proliferator-activated Receptor delta (PPARd), PPARD (gene 5467), sequence (Q03181 whole entry, looked up, the tested form may be a part): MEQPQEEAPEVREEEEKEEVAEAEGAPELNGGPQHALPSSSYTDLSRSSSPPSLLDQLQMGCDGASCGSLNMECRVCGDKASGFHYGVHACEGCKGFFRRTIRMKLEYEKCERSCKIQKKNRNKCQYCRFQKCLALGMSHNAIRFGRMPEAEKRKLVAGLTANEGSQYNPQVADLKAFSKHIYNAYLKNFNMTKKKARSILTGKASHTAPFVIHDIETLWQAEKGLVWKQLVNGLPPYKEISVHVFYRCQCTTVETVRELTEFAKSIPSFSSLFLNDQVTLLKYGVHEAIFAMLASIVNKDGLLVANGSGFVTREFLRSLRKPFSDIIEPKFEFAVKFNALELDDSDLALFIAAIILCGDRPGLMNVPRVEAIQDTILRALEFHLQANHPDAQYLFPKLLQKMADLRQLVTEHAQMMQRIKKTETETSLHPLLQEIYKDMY
Myc proto-oncogene protein (Homo sapiens), sequence (P01106 whole entry, looked up): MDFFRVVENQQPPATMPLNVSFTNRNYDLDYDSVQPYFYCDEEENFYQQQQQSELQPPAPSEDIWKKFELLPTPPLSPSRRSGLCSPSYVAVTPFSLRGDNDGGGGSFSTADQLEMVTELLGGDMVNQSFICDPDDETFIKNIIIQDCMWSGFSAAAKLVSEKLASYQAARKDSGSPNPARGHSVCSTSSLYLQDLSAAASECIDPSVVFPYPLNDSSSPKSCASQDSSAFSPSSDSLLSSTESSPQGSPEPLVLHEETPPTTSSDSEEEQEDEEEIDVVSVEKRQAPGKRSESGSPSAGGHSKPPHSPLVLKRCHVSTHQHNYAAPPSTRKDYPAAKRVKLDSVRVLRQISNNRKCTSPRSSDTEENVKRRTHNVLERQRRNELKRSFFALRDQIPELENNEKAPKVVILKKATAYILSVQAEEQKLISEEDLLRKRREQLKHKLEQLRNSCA
Nuclear respiratory factor 1 (Homo sapiens), sequence (Q16656 whole entry, looked up): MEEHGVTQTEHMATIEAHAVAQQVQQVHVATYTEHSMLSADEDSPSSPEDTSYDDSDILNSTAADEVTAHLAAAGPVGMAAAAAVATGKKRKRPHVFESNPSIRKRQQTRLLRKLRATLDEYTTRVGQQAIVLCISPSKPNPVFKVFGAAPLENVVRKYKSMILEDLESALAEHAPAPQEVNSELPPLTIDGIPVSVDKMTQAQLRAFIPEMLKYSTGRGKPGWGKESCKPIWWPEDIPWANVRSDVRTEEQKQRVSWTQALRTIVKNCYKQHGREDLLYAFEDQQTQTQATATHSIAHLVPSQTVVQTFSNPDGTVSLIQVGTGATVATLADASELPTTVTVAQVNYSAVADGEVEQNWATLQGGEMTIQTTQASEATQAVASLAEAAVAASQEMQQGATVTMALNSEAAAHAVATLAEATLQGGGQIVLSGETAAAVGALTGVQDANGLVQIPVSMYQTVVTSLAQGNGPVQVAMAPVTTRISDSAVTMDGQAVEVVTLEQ

In the case of `C=CC(=O)OCCC(F)(F)C(F)(F)C(F)(F)C(F)(F)C(F)(F)C(F)(F)C(F)(F)C(F)(F)F`, the result in assay [1], in assay [2], in assay [3], in [4], in assay [5] and in [6] was inactive. Also, the call in assay [7], in [9], in assay [10], in assay [11], in assay [12] and in [13] was inactive. The result in assay [14], in assay [15] and in assay [16] was inactive. In addition, in assay [8], the AC50 was 22.1 µM (active).

In the case of `FC(F)(F)C1(F)C(F)(F)C(F)(F)C(F)(F)C(F)(C(F)(F)F)C1(F)F` (stereo not drawn), the outcome in [17], in assay [2], in assay [4], in assay [5], in [18] and in [6] was inactive. In addition, the outcome in assay [7], in assay [8], in [9], in assay [10], in assay [15] and in [16] was inactive.

For `CCN(CCC#N)c1ccccc1`, the call in [17], in assay [2], in [3], in assay [4], in assay [5] and in assay [6] was inactive. The call in assay [7], in [8] and in [9] was inactive.

On to `CCCCCCCCC1CCC(=O)O1` (stereo not drawn), for which the compound was called inactive in [17], in [2], in assay [4], in assay [5], in assay [18] and in assay [6]. Moreover, the call in assay [7], in assay [8], in [9], in assay [10], in [15] and in assay [16] was inactive.

On to `O=S(=O)(c1ccc(OCc2ccccc2)cc1)c1ccccc1O`, for which the compound was classed as inactive in assay [17], in [2], in [5], in assay [6], in assay [7] and in assay [15]. In [16], the compound was classed as inactive. The AC50 is 49.9 µM (active) in assay [3]; 33.4 µM (active) in [4]; 8.89 µM (active) in assay [8]; 31.9 µM (active) in assay [9]; 33.4 µM (active) in assay [10].

For the compound `O=C(O)c1cccc(C(=O)O)n1`, the call in [17], in assay [2], in [3], in assay [4], in assay [5] and in [18] was inactive. Moreover, the result in assay [6], in assay [7], in assay [8], in assay [10] and in assay [16] was inactive.

For `CC1CCC(C(=O)O)CC1` (stereo not drawn), the compound was called inactive in assay [1], in assay [2], in assay [4], in assay [5], in assay [18] and in assay [6]. Also, the outcome in assay [7], in assay [8], in [9], in assay [10] and in assay [16] was inactive.

In the case of `Oc1c(Cl)cc(Cl)cc1Sc1cc(Cl)cc(Cl)c1O`, the compound was called inactive in [1], in [17], in assay [4], in assay [5], in assay [18] and in assay [6]. Besides, the call in [10] and in assay [16] was inactive. In addition, the AC50 in assay [8] was 3 µM (active); in [9], 3.57 µM (active); in assay [11], 22.2 µM (active) and 21 µM (active); in assay [12] it was 3.97 µM (active) and 7.82 µM (active); in assay [13], 31.3 µM (active) and 28.6 µM (active); in assay [14], 22.2 µM (active) and 18.5 µM (active). Further, the concentration at half-maximal activity (AC50) in assay [15] is 11.1 µM (active).

Values taken from PubChem BioAssay (EPA / NIEHS).
